Compound activity as filed in PubChem.
A selection: hits, their analogues and other compounds. The true share with any hit is near 7%.
IL-1B inflam inh = qHTS for Inhibitors of Inflammasome Signaling: IL-1-beta AlphaLISA Primary Screen. activity change, % at 57.5 µM. 4.7% of 360,000 active. THP-1 LPS/ATP IL-1B secretion, AlphaLISA, 16 h; active compounds read low. AID 743279, 2014; in the data active = activity change below about -50%; inconclusive = mostly about -30% to -49%
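Secreted IL-1B measured by AlphaLISA bead assay after 16 h compound exposure of THP-1 cells; compounds (final up to 57.5 uM) added 1 h before LPS (250 ng/mL) and ATP (1.25 mM) stimulation; lower signal means less secretion.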
ATXN viability = Viability Counterscreen for Primary qHTS for Inhibitors of ATXN expression | S2 cells (HEK-293 line with an ATXN2-luciferase reporter) viability, CellTiter-Fluor protease fluorescence, 24 h | Potency, µM (highest dose often 56.7 µM), usual class: cytotoxic | 0.49% of 400,000 active | AID 651635, 2014; also: nearly all actives have a fitted effect of over 40% in size
D3 ag = qHTS of D3 Dopamine Receptor Agonist: qHTS. AID 652048, 2013. 0.58% of 410,000 active. max activation, %. D3R DiscoveRx beta-arrestin cells, luminescence, 90 min; in the data active = max activation above about 30%
Target sequence (P35462 whole entry, looked up): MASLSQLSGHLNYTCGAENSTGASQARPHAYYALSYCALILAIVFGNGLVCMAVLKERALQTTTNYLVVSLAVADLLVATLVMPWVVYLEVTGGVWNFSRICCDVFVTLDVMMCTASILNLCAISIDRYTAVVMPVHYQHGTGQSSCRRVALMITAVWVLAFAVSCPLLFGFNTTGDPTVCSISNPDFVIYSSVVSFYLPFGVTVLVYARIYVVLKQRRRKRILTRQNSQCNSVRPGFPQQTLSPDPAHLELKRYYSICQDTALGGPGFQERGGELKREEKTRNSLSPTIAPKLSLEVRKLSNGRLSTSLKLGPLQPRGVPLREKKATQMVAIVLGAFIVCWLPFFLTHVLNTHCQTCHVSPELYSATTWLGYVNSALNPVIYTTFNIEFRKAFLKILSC
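Cells at 1500/well, incubated overnight, then treated with pinned compounds (dopamine as control) for 90 min at 37 degrees C. DiscoveRx reagent added for 30 - 60 minutes at room temperature; luminescence read.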
a7 integrin act = qHTS for Activators of Integrin-Mediated Alleviation for Muscular Dystrophy | Potency, µM (series often up to 38.3 µM), usual class: activators | 0.064% of 350,000 active | alpha7betagal myoblasts, beta-gal FDG fluorescence, 48 h; also: nearly all actives have a fitted effect of over 60% in size
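alpha7betagal+/- myoblasts (passage 13, 250/well) treated 48 h at 37C with compounds at 1:260 dilution of DMSO stock. Lysed, then beta-galactosidase activity read as FDG fluorescence (ex 480/em 540) after 30 min, with pre-read for autofluorescence.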
ATXN2 expr inh = Primary qHTS for Inhibitors of ATXN expression; HEK-293 ATXN2-luciferase reporter, luminescence, 24 h; Potency, µM (highest dose often 57 µM), most hits filed as inhibitors; 0.72% of 360,000 active; also: nearly all actives have a fitted effect of over 55% in size
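ATXN2-luciferase reporter cells (luciferase flanked by upstream and downstream ATXN2 gene portions) were treated 24 h at 37 °C with compounds at up to 57 uM. SteadyGlo luminescence gave expression; GF-AFC fluorescence gave viability.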
D3 antag = qHTS of D3 Dopamine Receptor Antagonist: qHTS. 2.5% of 360,000 active. max response, negative = inhibition, %. D3R cells, DiscoveRx beta-arrestin luminescence, antagonist mode; active compounds read low. AID 652054, 2013; in the data active = max response below about -50%; inconclusive = no clear call, values can overlap the other calls
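Cells expressing the human receptor were seeded at 1500 cells/well, incubated overnight at 37 degrees C in 5% CO2, then exposed to library compounds with dopamine controls for 90 minutes at 37 degrees C before luminescent detection.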
Hits are given with their value; n = inactive; u = inconclusive; x = not tested or not shown; [ ] = remark or other dose. Unless noted, calls follow the shape of the dose curve; as a rule, active = well fitted curve in the direction sought with a large enough effect; inconclusive = small, poorly fitted or top-dose-only effect, or another doubt; inactive = no such curve, though single readings can be large; an effect the other way counts as inactive or inconclusive.

SMILES | IL-1B inflam inh | ATXN viability | D3 ag | a7 integrin act | ATXN2 expr inh | D3 antag
COc1ccc(-c2csc(N(C)C(=O)c3ccco3)n2)cc1 | n | n | n | n | n | n
Cc1ccccc1C1C(C#N)=C2N=C(N)c3c(sc4c3CCCCC4)N2C2=C1C(=O)CCC2 (centres undefined) | n | n | n | n | n | -76
CC(=O)c1sc(NC(=O)C2CSC3(C)CCC(=O)N23)nc1-c1ccccc1 (centres undefined) | n | n | n | n | n | n
COc1cc(OC)cc(-c2c(-c3cccs3)c3cc(-c4cnc(N)nc4)ccc3n2C)c1 | n | u | n | n | n | n
Cc1cccc(OCCC(=O)NCC(=O)Nc2c(C)cccc2C)c1 | n | n | n | n | n | n
CCOCCn1ccc2c(OCC(=O)Nc3ccccc3OC)cccc2c1=O | -60 | n | n | n | n | n
Cc1cccc2cc(CN(CC3CCCO3)S(=O)(=O)c3ccccc3)c(=O)[nH]c12 (centres undefined) | n | n | n | n | n | n
O=C(Cc1ccc(S(=O)(=O)N2CCCC2)s1)N1CCN(c2ccc(F)cc2)CC1 | n | n | n | n | x | n
O=C(/C=C/[C@H]1O[C@@H](n2cnc3c(NC(=O)c4ccccc4)ncnc32)[C@H](O)[C@@H]1O)NCCCN1CCCC1=O | n | n | n | x | n | n
Cc1cn([C@H]2C[C@H](O)[C@@H](CNC(=O)[C@H](N)C3CC3)O2)c(=O)[nH]c1=O | n | n | n | n | n | n
Cc1ccccc1NC(=O)COc1ccc(Br)cc1CNCCCO | n | n | n | n | x | n
O=S(=O)(Nc1ccc2c(c1)nc1n2CCN(Cc2ccccc2)C1)c1ccc(Cl)cc1 | -55.0 | x | n | n | x | -58.2
O=C(CC(c1ccccc1)(c1ccccc1)c1ccccc1)N[C@@H](Cc1ccc(O)cc1)C(=O)O | n | n | n | n | n | n
CC(C)(C)n1cnc2cc(NC(=O)c3cccs3)ccc21 | -70 | n | n | n | n | n
Clc1ccc(C(c2ccccc2Cl)C(Cl)Cl)cc1 (centres undefined) | n | n | n | x | u | n
CCCc1nnn(S(=O)(=O)c2ccc([N+](=O)[O-])cc2)c1CCC | n | u | n | n | n | n
O=c1ccc2nc3ccccc3sc-2c1 | -102 | 25µM | n | x | u | n
Cc1nc(NS(=O)(=O)c2ccccc2)sc1C(C)(C)C | n | n | n | n | n | u
O=C(N/C(=C/C=C/c1ccccc1)C(=O)N1CCCCC1)c1ccc([N+](=O)[O-])cc1 | n | 1.5µM | n | n | n | n
Cc1nc(Cl)sc1C(=O)Nc1ccc(C(F)(F)F)cc1 | -65 | u | n | n | n | n
COc1ccc(C2/C=C\CN(C(=O)C3CCCC3)[C@H](Cc3ccccc3)C(=O)N2Cc2ccc(F)cc2)cc1 (some centres undefined) | n | n | n | n | n | -68
CCCCCCCCN1C(=O)[C@H](CC(=O)NCCc2ccccc2OC)C[C@@]2(C(=O)OC)CCCCC=C12 | -70 | x | n | x | u | n
COCCn1c(=N)c(C(=O)NCCc2ccc(OC)cc2)cc2c(=O)n3cccc(C)c3nc21 | n | n | n | n | n | n
N#CCCn1nc(-c2ccccc2)cc1Nc1ccccc1NC(=O)C(F)(F)F | n | n | n | n | n | n
Cc1nc2ccn(Cc3ccccc3)c(=O)c2cc1C(=O)Nc1ccc(F)cc1Cl | x | n | n | x | n | x
SMILES | IL-1B inflam inh | ATXN viability | D3 ag | a7 integrin act | ATXN2 expr inh | D3 antag
COc1ccc(Nc2nc(-c3ccc(C)cc3)nc3ccccc23)c(OC)c1 | x | x | n | x | x | x
C=CCn1c2ccccc2c2nnc(SCC(=O)O)nc21 | n | n | n | n | n | n
O=S(=O)(O)c1ccc(N=Nc2ccccc2)cc1 | n | n | n | n | n | n
CCCCC(c1nnnn1CCOC)N1CCN(CC)CC1 (centres undefined) | n | n | n | n | n | -68
CC(=O)Nc1cc(C(F)(F)F)ccc1N1CCOCC1 | n | n | n | n | n | n
Clc1ccc(SCCOCCN2CCOCC2)cc1 | n | n | n | n | x | u
O=C(CCCc1nc2ccccc2s1)Nc1nccs1 | n | n | n | n | u | n
CC1(C)OC(=O)C(=CNc2ncccn2)C(=O)O1 | n | n | n | n | n | -68
CC[C@]12c3[nH]c4cc(-c5ccco5)ccc4c3CCN1C(=O)[C@@H](CC(=O)NCC13CC4CC(CC(C4)C1)C3)C[C@@H]2C(=O)N1CCN(C(=O)C2CC2)CC1 | u | u | n | n | u | -54
CC(C)(C)n1cnc2cc(NCc3cccs3)ccc21 | -59 | n | n | n | n | n
COc1ccc(C(=O)/C=C/c2cccc(OCc3ccccc3)c2)cc1CSCC(=O)O | -86 | u | n | n | u | n
COc1ccc(C(=O)N2CCc3cc(OC)c(OC)cc3C2c2cccc([N+](=O)[O-])c2)cc1OC (centres undefined) | u | n | n | n | n | n
CCCN1C/C(=C/c2cccc([N+](=O)[O-])c2)C(=O)/C(=C/c2cccc([N+](=O)[O-])c2)C1 | -93.8 | x | n | n | u | n
CNc1nc(-c2ccccc2)[n+](-c2ccc(C)cc2)s1 | -79 | n | n | n | n | n
O=C(Cc1cccs1)NCCn1ccc2ccccc21 | n | n | n | n | n | n
Cn1c(=O)c2c(nc(NCc3ccco3)n2C/C=C/c2ccccc2)n(C)c1=O | -62 | u | n | n | u | n
CC1CCCN(C(=O)CSc2nnc3n(C4CCCC4)c(=O)c4ccccc4n23)C1 (centres undefined) | n | u | 47 | n[7.66 µM] | n | n
O=C1c2ccccc2S(=O)(=O)c2cc(N3CCN(C(=O)c4ccccc4)CC3)ccc21 | -67.2 | n | 64.0 | n | n | n
CSc1ccc(S(=O)(=O)NCC(=O)OC2CCOC2=O)cc1[N+](=O)[O-] (centres undefined) | -68.5 | n | n | n | n | n
O=[N+]([O-])c1cccc(CN2[C@@H](Cc3ccccc3)COCCS2(=O)=O)c1 | n | n | n | n | n | n
CC(C)(C)CC(C)(C)SSc1n[nH]c(=S)s1 | -73 | n | n | n | n | n
O=C(/C=C/c1ccccc1Cl)Nc1ccccc1 | -65 | u | n | n | n | n
Cc1ccc(NS(=O)(=O)c2ccc(CCC(=O)NCc3cccnc3)cc2)cc1 | n | n | n | n | n | n
O=C1c2ccccc2CCc2ccccc21 | n | n | n | n | n | n
Cc1ccc(CNC(=O)Cc2ccc(NC(=O)N3CCSc4ncccc43)cc2)cc1 | x | x | n | x | x | x
